Laboratory results from PubChem BioAssay.
Calls of active or inactive are those of the source. The rule behind the calls is not given here.

What follows are compounds tested against Pantothenate synthetase (Mycobacterium tuberculosis (strain ATCC 25618 / H37Rv)) (UniProt P9WIL5) (assay: Recombinant Mtb pantothenate synthetase (PanC) inhibitors, coupled enzyme, confirmatory (AID 375;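 note: 0% = full reaction with vehicle and 100% = no enzyme background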)). Settings: coupled enzyme assay; at 10 µM, hits give high values.
Pantothenate synthetase (Mycobacterium tuberculosis (strain ATCC 25618 / H37Rv)), sequence (P9WIL5 whole entry, looked up): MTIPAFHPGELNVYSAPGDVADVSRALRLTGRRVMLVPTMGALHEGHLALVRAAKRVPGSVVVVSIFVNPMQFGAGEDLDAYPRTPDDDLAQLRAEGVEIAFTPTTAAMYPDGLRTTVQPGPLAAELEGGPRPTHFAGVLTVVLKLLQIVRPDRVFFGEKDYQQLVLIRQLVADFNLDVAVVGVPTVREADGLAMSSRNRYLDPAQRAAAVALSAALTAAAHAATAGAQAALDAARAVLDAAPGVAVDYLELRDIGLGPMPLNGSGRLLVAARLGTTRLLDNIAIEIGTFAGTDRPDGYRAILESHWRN
In the case of `CCOP(=O)(c1ccc(N(C)C)cc1)C(O)c1cc(OC)c(OC)c(OC)c1` (configuration not stated), the inhibition is reported as 0% (inactive).
For `Cc1cccc(N2CN=c3s/c(=C\c4ccncc4)c(=O)n3C2)c1`, the inhibition was 6% (inactive).
In the case of `Cc1ccc2nc(SCC(=O)NCc3ccco3)c(C#N)cc2c1`, the inhibition is reported as 0% (inactive).
With `Cc1cc(NC(=O)CCCC(=O)Nc2ccc(F)cc2)no1` the inhibition was 4% (inactive).
With `CCn1c(CCC(=O)Nc2nc3c(s2)CCCC3)nc2cc(S(=O)(=O)N(C)C)ccc21` the inhibition was 3% (inactive).
With `O=C1c2cccnc2C(=O)N1c1cccc(-c2nc3ccccc3o2)c1` the inhibition was 3% (inactive).
For `CN1CCCC(OC(=O)COc2ccc(Br)cc2)C1` (configuration not stated), the inhibition was 3% (inactive).
In the case of `O=C(NCCCN1CCN(CCCNC(=O)c2ccc(F)cc2)CC1)c1ccc(F)cc1`, the inhibition is reported as 0% (inactive).
`Cc1ccc(S(=O)(=O)N2CCN(S(C)(=O)=O)C2c2ccccc2)cc1` (configuration not stated) was tested, and the inhibition was 0% (inactive).
For `CCOc1ccc2cc(C#N)c(SCC(=O)N3CCOCC3)nc2c1`, the inhibition was 0% (inactive).
In the case of `CCOC(=O)c1c(C)[nH]c(C=Nc2ccccc2)c1O`, the inhibition is reported as 0% (inactive).
With `CCCN1CCN(CCCNC(=O)Cn2ncc3c4ccccc4n(C)c3c2=O)CC1` the inhibition was 3% (inactive).
`COC(=O)c1ccccc1NC(=O)C1CCCCC1C(=O)O` (configuration not stated) was tested, and the inhibition was 0% (inactive).
`CS(=O)(=O)N(CC(=O)NCCSCc1cccc(Cl)c1)c1ccc2c(c1)OCO2` was tested, and the inhibition was 1% (inactive).
With `COc1ccc(N2CCN(C(=O)CCNS(=O)(=O)c3ccc(Br)s3)CC2)cc1` the inhibition was 3% (inactive).
`COC(=O)c1ccc(Cl)c(NC(C)=O)c1` was tested, and the inhibition was 4% (inactive).
`COc1ccc(C2CC(c3ccc(Cl)cc3Cl)n3nc(N)nc3N2)cc1` (configuration not stated) was tested, and the inhibition was 0% (inactive).
With `Cc1ccc(-c2noc(C3CCCN(C(=O)c4ccc(F)cc4F)C3)n2)cc1` (configuration not stated) the inhibition was 0% (inactive).
For `COc1ccc(-n2c(=O)c3c4c(sc3n3cnnc23)CC(C)CC4)cc1` (configuration not stated), the inhibition was 1% (inactive).
`O=C(c1ccccc1)N1CCCCC(Sc2nnnn2-c2ccccc2)C1=O` (configuration not stated) was tested, and the inhibition was 0% (inactive).
For `CCNC(=O)COc1ccc(Br)cc1Cl`, the inhibition was 4% (inactive).
`CN(C)c1ccnc(NCc2ccccc2)c1C#N` was tested, and the inhibition was 0% (inactive).
